Screening data from PubChem BioAssay.
TDP1 cell noCPT: qHTS for Inhibitors of human tyrosyl-DNA phosphodiesterase 1 (TDP1): qHTS in cells in absence of CPT; AID 686978, 2013; Potency, µM (series often up to 46.2 µM), without a hit: at the highest dose activity change, negative = growth inhibition, actives largely listed as inhibitors; DT40 Tdp1-/- hTDP1 cells, no CPT, ATP luminescence, 48 h; 420,000 compounds, 15% hits; also: nearly all actives have a fitted effect of over 55% in size
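Growth of hTDP1-complemented DT40 Tdp1-knockout cells is measured by ATP luminescence after at least 48 hr compound exposure at 37 °C, with DMSO substituting for the 20 nM CPT used in the parallel screen.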
ELG1 repair inh: blocks ELG1-dependent DNA repair in HEK293T cells; HEK293T ELG1-luciferase reporter, luminescence, 16 h; DNA damage induced by 5-fluorouridine; Potency, µM (doses to about 46.1 µM), for inactives: at the top dose activity change, negative = inhibition, usual class: inhibitors; 330,000 compounds, 2.3% hits; also: nearly all actives have a fitted effect of over 55% in size
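Cells (2,000 per well) received 5-fluorouridine plus test compound or DMSO and were incubated 16 hr at 37 °C, 5% CO2. Luciferase activity was read by luminescence 30 min after ONE-Glo addition; signal suppression marked inhibition of damage-induced ELG1 function.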
VP16 counter: Gal4-VP16 reporter inhibition counter-screen. Drosophila S2 Gal4-VP16 UAS-luciferase, luminescence, 20 h. Potency, µM (top dose mostly 53.6 µM), for the others: at the highest dose activity, negative = inhibition, hits mostly inhibitors. 310,000 compounds, 3.5% hits;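 also: Gal4-VP16 expression switched on by copper sulfate through the metallothionein promoter; nearly all actives have a fitted effect of over 50% in size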
DT40 TDP1 CPT: growth inhibition of DT40 Tdp1-/-;hTDP1 cells with camptothecin (screen for TDP1 inhibitors). chicken DT40 Tdp1-/-;hTDP1 cells + 20 nM CPT, ATP luminescence, 48 h. Potency, µM (series often up to 46.2 µM), for the others: top-dose activity change, negative = growth inhibition, most hits filed as inhibitors. 420,000 compounds, 12% hits. AID 686979; also: nearly all actives have a fitted effect of over 55% in size
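Chicken DT40 Tdp1-/- cells complemented with human TDP1, 400 cells/well, exposed to compounds plus 20 nM camptothecin for at least 48 h at 37 C; viability read as ATP content by CellTiter-Glo luminescence.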
RORgamma inh: ROR gamma (mouse) transcription inhibition; Drosophila S2 Gal4-RORgamma UAS-luciferase reporter, 20 h; Potency, µM (series often up to 53.6 µM), for inactives: at the highest dose activity change, negative = inhibition, actives largely listed as inhibitors; 310,000 compounds, 5.4% hits; AID 2551; also: nearly all actives have a fitted effect of over 60% in size
Target sequence (P51450 whole entry, looked up, the tested form may be a part): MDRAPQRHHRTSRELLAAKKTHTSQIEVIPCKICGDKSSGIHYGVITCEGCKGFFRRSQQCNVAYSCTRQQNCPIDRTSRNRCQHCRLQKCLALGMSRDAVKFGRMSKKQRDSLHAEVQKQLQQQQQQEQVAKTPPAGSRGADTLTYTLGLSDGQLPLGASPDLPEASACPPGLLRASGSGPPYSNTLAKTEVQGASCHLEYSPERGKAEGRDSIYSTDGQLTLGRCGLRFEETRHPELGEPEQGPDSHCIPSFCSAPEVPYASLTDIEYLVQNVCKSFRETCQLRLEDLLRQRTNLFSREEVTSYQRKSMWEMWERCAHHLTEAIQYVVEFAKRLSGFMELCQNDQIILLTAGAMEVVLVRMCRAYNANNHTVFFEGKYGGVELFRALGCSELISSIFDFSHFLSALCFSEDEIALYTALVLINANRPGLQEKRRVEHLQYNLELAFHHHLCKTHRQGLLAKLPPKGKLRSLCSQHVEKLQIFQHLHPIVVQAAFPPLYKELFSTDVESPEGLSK
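Using a luciferase readout, inhibitors were identified by reduced reporter activity in Drosophila cells coexpressing a copper-inducible Gal4–ROR gamma fusion and UAS-driven Photinus luciferase, incubated 20 hr after 700 uM copper sulfate.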
ALOX12 inh: inhibitors of human 12S-lipoxygenase ALOX12. P18054. purified 12hLO, xylenol orange hydroperoxide absorbance. Potency, µM (series often up to 108 µM), inactives show top-dose activity change, negative = inhibition, hits mostly inhibitors. 580,000 compounds, 1.1% hits
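Hydroperoxide product was detected by ferrous iron/xylenol orange as the 573 to 405 nm absorbance ratio. Arachidonic acid at 40 uM (final) was turned over for 30 min at room temperature by 150 nM human 12hLO, pH 7.0 Hepes buffer, after 15 min compound preincubation.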
* hit, by the source's call; u = inconclusive; x = no result shown; [ ] = remark or other dose. Most compounds without a hit are left out; they make up all but 15% or so of the library. Calls follow the shape of the dose curve; as a rule, active = well fitted curve in the direction sought with a large enough effect; inconclusive = small, poorly fitted or top-dose-only effect, or another doubt; inactive = no such curve, though single readings can be large; an effect the other way counts as inactive or inconclusive. % is scaled to controls: 0 for no effect and ±100 for the full control effect; potency is read from the fitted curve at half-maximal effect.

SMILES | TDP1 cell noCPT | ELG1 repair inh | VP16 counter | DT40 TDP1 CPT | RORgamma inh | ALOX12 inh
CCOc1c(CNCCCSc2nc(C)cc(C)n2)cccc1OC | u | 0% | u | 21µM* | u | 0%
CCOC(=O)C1=C(C)NC(C)=C(C(=O)OCC)C1c1cccs1 | 23µM* | -16% | -10% | u | 5% | -2%
COc1ccc2sc(C)[n+](C)c2c1 | 18µM* | -19% | 9% | u | 7% | u
C=CCn1c(SCc2ccc(C(=O)Nc3nccs3)cc2)nnc1-c1ccc(C)c(Cl)c1 | 23µM* | u | u | u | u | -20%
O=C(Nc1cc(=O)[nH]c(=O)[nH]1)c1cccc(C(F)(F)F)c1 | -4% | -13% | -3% | -21% | 1% | 0%
Cc1cccc(Nc2nc(N)nc(CCl)n2)c1C | 16µM* | 9.2µM* | u | 10µM* | u | 80%
COc1ccccc1NC(=O)CSc1nc2c(=O)[nH]cnc2n1-c1ccc(C)cc1 | x | x | x | x | x | 15%
Cc1cc(-c2ccc(C)c(S(=O)(=O)N(Cc3cccs3)C(C)C)c2)on1 | u | x | x | u | x | -24%
COC(=O)[C@@]12CCCCN1[C@H](c1ccc(-c3cc(C(C)=O)cs3)cc1)[C@H]1C(=O)N(C)C(=O)[C@H]12 | 3.7µM* | u | x | 5.2µM* | x | -6%
COCc1[nH]nc2c1C(c1cc(OC)c(O)c(OC)c1)C(C#N)=C(N)O2 (stereo not drawn) | -7% | 18µM* | -14% | -24% | -6% | -1%
CCN(CC)S(=O)(=O)c1ccc(N/N=C/c2cccnc2)nc1 | -24% | 10% | 2% | -14% | 18% | -16%
Oc1ccc(/C=N/N=C(c2ccccc2)c2ccccc2)c(O)c1O | u | -17% | u | u | u | 40µM*
C[C@H](O)[C@@H]1C(=O)N2CCc3c([nH]c4ccccc34)[C@@H]2C[C@@H]1N(C)C(=O)Nc1cc(Cl)cc(Cl)c1 | u | x | x | 29µM* | x | -11%
Nc1ncccc1CN1CCc2ncc(C(=O)NCCOc3ccccc3)n2CC1 | x | x | x | x | x | 28%[176 µM]
Cc1ccc(NC(=O)CN2CCN(C(=O)CCc3ncc(-c4ccccc4)o3)CC2)cc1 | x | x | x | x | x | 23%
Cn1cccc1C(=O)NCC1(C)CCOCC1 | x | x | x | x | x | 39%
Cc1ccc(NC(=S)NCCc2ccc(F)cc2)cc1C | x | x | x | x | x | -3%
Cc1sc2nc(CSc3nnnn3C3CCCCC3)[nH]c(=O)c2c1C | x | x | x | x | x | 0%
Cc1ccc(CNC(=O)c2ccc(CN3C(=O)NC4(CCOCC4)C3=O)cc2)cc1 | x | x | x | x | x | 20%
COCCn1ccc2c(OCC(=O)Nc3cc(OC)ccc3OC)cccc2c1=O | 15µM* | u | x | u | x | 16%
COc1ccc(OC)c(/C=N/NC(=O)c2[nH]ncc2Br)c1 | -1% | 25% | -2% | 2% | 2% | 149%
O=C(NN=C1CCCC1)c1ccc(Cl)cc1 | -18% | -22% | 3% | 14% | u | 9%
CC(C)c1ccccc1NC(=O)C1CC=CCC1 (stereo not drawn) | x | x | x | x | x | 20%
CC(C)C(CNC(=O)c1cc(-c2ccncc2)nc2ccccc12)N(C)C (stereo not drawn) | x | x | x | x | x | 10%
Cc1cc(C)n(/N=C/c2ccc(C(C)C)cc2)c(=O)c1C#N | 8.2µM* | u | u | u | -42% | -10%
SMILES | TDP1 cell noCPT | ELG1 repair inh | VP16 counter | DT40 TDP1 CPT | RORgamma inh | ALOX12 inh
O=C(N/N=C/C=C/c1ccccc1[N+](=O)[O-])c1cc(-c2ccccc2)n[nH]1 | 15µM* | u | 14µM* | 16µM* | 7.1µM* | 4%
CCN(c1cccc(C)c1)S(=O)(=O)c1ccc(N2CCCCS2(=O)=O)cc1 | 23µM* | x | x | 13µM* | x | 0%
Nc1cccnc1Sc1cccc(Cl)c1 | -16% | 20% | -13% | -20% | 1% | u
CCCN(CC1CCOC1)S(=O)(=O)c1ccc(OC)cc1 (stereo not drawn) | x | x | x | x | x | 12%
O=C(/C=C/c1ccc([N+](=O)[O-])cc1)c1cccs1 | u | -2% | 4% | u | 1% | 2%
C[C@@H]1[C@H]2CCCC[C@H]2CN(C(=O)OC(C)(C)C)[C@@H]1CC(=O)c1ccccc1 | 16µM* | 0% | x | u | x | -4%
Cc1ccc(Nc2nc(-c3ccc(C)cc3C)cs2)cc1 | x | x | x | x | x | 6.3µM*
CC(C)N(C(=O)Cn1cnc2c1c(=O)n(C)c(=O)n2C)c1ccccc1 | x | x | x | x | x | 3%
CC1(C(=O)Nc2cccc(C(F)(F)F)c2)Cc2c(-c3ccc4c(c3)OCO4)ccnc2O1 (stereo not drawn) | 18µM* | x | x | u | x | -17%
O=C(CSc1nnc2ccccn12)N1CCN(C(c2ccccc2)c2ccccc2)CC1 | x | x | x | x | x | 10%
COc1ccc2c(C)c(CC(=O)NCCN3CCOCC3)c(=O)oc2c1OC | x | x | x | x | x | -48%
CCc1ccc(NC(=O)Nc2cccc(-c3nnc4n3CCCC4)c2)cc1 | x | x | x | x | x | 43%
O=C(O)/C=C/c1csc2ccccc12 | x | x | x | x | x | 11%
O=C(Nc1ccccc1)[C@@H]1CC=C[C@@H]2CCN(Cc3ccc(Cl)c(Cl)c3)C(=O)[C@@H]21 | 18µM* | x | x | u | x | 3%
COc1ccc(NC(=O)CCn2nc(-c3ccc(C)cc3)c3ccccc3c2=O)cc1C(N)=O | x | x | x | x | x | -22%
COc1ccc(CNC(=O)c2cc3n(n2)CC(c2ccc4c(c2)OCO4)OC3)cc1OC (stereo not drawn) | x | x | x | x | x | 1%
CCCN(CCC)Cc1nc2c(c(=O)[nH]1)C1(CCCC1)Cc1ccccc1-2 | x | x | x | x | x | 35%
COc1ccc(C2CC(=O)Oc3cc4c(cc32)OCO4)cc1 (stereo not drawn) | -10% | 8% | -4% | 3% | -9% | u
COC(=O)c1ccc2c(=O)n(-c3ccccc3F)c(=S)[nH]c2c1 | -25% | 18µM* | 5.6µM* | -28% | 3.2µM* | 410%
OC[C@@H]1[C@@H](c2ccccc2)C(c2ccc(F)cc2)=NN1c1ccccc1 | u | -2% | u | u | 0% | x
